The source made the active and inactive calls. Unless noted, how the calls were made is not given here.

Assay [1] relates to XIP peptide (Xip251-270) binding. Put plainly: XIP fragment 251-270 binding compounds – biochemical, small-molecule microarray, fluorescence 635/667 nm, 0.1 µg/mL protein, primary screen (AID 1182). As to conditions: fluorescent protein binding, 635 nm, higher = more signal, called active from +8 up or from −8 down.
The subject of a further assay is XIP peptide (Xip251-270). Put plainly: compounds binding XIP fragment 251-270 – biochemical, small-molecule microarray, fluorescence 635/667 nm, 0.5 µg/mL protein, primary screen (AID 1183). The following applies: fluorescence 635 nm, higher = more signal.
Assay [2] is described as follows: blood-stage malaria parasite viability loss – strain 3D7, DAPI fluorescence, 100 nL, primary screen (AID 1184).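 Further: parasites grown inside human red blood cells in medium with human serum.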 As to conditions: P. falciparum 3D7 growth, 3 d, higher = more signal.
The target in assay [3] is Homeobox protein Hox-A13 (Mus musculus) (UniProt Q62424). Put plainly: disruptors of Hoxa13 oligonucleotide interaction – biochemical, fluorescence polarization, labeled oligonucleotide, primary screen (AID 1185). As to conditions: Hoxa13:DNA binding, 15 min, higher = more signal, called active from +8 up or from −8 down. In general terms: Fluorescence polarisation rises when a labelled molecule tumbles more slowly, as on binding a larger partner.
Sequence of Homeobox protein Hox-A13 (Mus musculus) (Q62424 whole entry, looked up): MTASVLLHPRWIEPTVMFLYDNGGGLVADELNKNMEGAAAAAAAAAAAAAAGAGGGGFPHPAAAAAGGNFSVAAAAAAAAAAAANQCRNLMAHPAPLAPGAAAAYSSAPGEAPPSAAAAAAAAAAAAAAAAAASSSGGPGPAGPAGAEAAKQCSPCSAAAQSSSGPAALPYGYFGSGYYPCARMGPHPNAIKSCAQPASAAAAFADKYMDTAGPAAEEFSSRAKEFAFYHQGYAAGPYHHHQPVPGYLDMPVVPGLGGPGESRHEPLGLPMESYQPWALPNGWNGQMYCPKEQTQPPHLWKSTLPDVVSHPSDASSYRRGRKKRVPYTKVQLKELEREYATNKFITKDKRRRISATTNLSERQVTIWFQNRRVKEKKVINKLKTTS

Assay [4] is described as follows: blockers of DNA damage checkpoint Chk1 activation – imaging, HeLa, hydroxyurea, phospho-Chk1 antibody, percent positive cells, primary screen (AID 1186). The following applies: hydroxyurea-induced phospho-Chk1 immunofluorescence imaging, higher = more signal.
Assay [5] can be described thus: blockers of DNA damage checkpoint Chk1 activation – imaging, HeLa, hydroxyurea, phospho-Chk1 nuclear intensity, primary screen (AID 1187). As to conditions: hydroxyurea-induced phospho-Chk1 immunofluorescence imaging, higher = more signal.

As to `C=CCNC(=O)[C@@H]1[C@H]2C(=O)O[C@H](c3ccccc3)[C@H](c3ccccc3)N2[C@H](c2ccc(O)cc2)[C@@]12C(=O)N(C(=O)OCCOC)c1ccc(C#CCNC(N)=O)cc12`, the composite z-score in assay [1] was 0.963 (inactive); in the assay with XIP peptide (Xip251-270), 0.787. Also, the z-score was 0.251 in assay [2], -2.11 (inactive) in assay [3], -0.26 (inactive) in assay [4] and -0.436 (inactive) in assay [5].
Regarding `C=CCOC(=O)[C@H]1[C@@H]2C(=O)O[C@@H](c3ccccc3)[C@@H](c3ccccc3)N2[C@@H](c2ccc(OCCOC(=O)[C@H]3C[C@H]4C(=O)N[C@@H](CCCCNC(C)=O)C(=O)N4[C@H]3c3ccc(O)cc3)cc2)[C@]12C(=O)Nc1ccc(I)cc12`, the composite z-score in assay [1] was 0.159 (inactive); in the assay on XIP peptide (Xip251-270) it was 0.671. Besides, the z-score was -1.39 in assay [2], 5.87 (inactive) in assay [3], -0.484 (inactive) in assay [4] and -0.782 (inactive) in assay [5].
As for `COc1cc(Br)cc(C(O)C2C=CC3C(=O)N(C)C(=O)C3N2N2CCCCC2)c1OC` (stereo unspecified), the composite z-score was -0.0992 (inactive) in assay [1] and 0.823 in the assay on XIP peptide (Xip251-270). The z-score in assay [2] was -0.11; in assay [3], -2.65 (inactive); in assay [4], 0.293 (inactive); in assay [5] it was 0.0293 (inactive).
On to `[N-]=[N+]=Nc1ccccc1[C@H]1OC(c2ccc(OCCCO)cc2)=N[C@@]1(CCS(=O)(=O)c1ccccc1)C(=O)NCC(O)CO` (stereo partly specified), for which the composite z-score in assay [1] was -0.193 (inactive); in the assay on XIP peptide (Xip251-270) it was 0.557. In addition, the z-score in assay [2] was -1.81; in assay [3] it was -4.65 (inactive); in assay [4] it was -0.0536 (inactive); in assay [5] it was -0.22 (inactive).
As to `CC(C)NC(=O)[C@@]1(c2ccc([N+](=O)[O-])cc2)CC(=O)N(C2CCCCC2)[C@@H]1c1ccc(CO)cc1I`, the composite z-score in assay [1] is 0.46 (inactive); in the assay with XIP peptide (Xip251-270), 0.697. Moreover, the z-score is -1.63 in assay [2], -4.64 (inactive) in assay [3], 0.1 (inactive) in assay [4] and 0.635 (inactive) in assay [5].
As for `CC(C)C(=C=CC[C@@H](O)c1ccc(OCCO)cc1)C[C@@H](O)c1ccccn1`, the composite z-score in assay [1] is 1.5 (inactive); with XIP peptide (Xip251-270), 0.198. Besides, the z-score in assay [2] is -0.278; in assay [3], -5.14 (inactive); in assay [4], -0.329 (inactive); in assay [5], -0.22 (inactive).
Turning to `CC1(C)[C@@H]2CC(C(O)C3C=CC4C(=O)N(c5ccccc5)C(=O)C4N3Nc3ccc([N+](=O)[O-])cc3)=C[C@H]1C2` (stereo partly specified), the values for the composite z-score (in assay [1]; in the assay with XIP peptide (Xip251-270)) were 0.19 (inactive) and 0.797, respectively. In addition, the z-score in assay [2] is -0.545; in assay [3] it was -2.94 (inactive); in assay [4] it was 0.0793 (inactive); in assay [5], -0.261 (inactive).
In the case of `CCC[C@@H]1C[C@@]1(CCC)[C@@H](NC(=O)c1ccccc1)c1cccc(Cl)c1`, the composite z-score is 0.11 (inactive) in assay [1] and -0.211 in the assay on XIP peptide (Xip251-270). Further, the z-score in assay [2] is -0.348; in assay [3], 2.13 (inactive); in assay [4], -0.769 (inactive); in assay [5], -0.608 (inactive).
Consider `C=C[C@H](C)[C@@H](OC(=O)Nc1ccc(OC)cc1)c1ccc(O)c2ccccc12`, for which the figures for the composite z-score (in assay [1]; with XIP peptide (Xip251-270)) were 0.863 (inactive) and 0.251, respectively. Moreover, the z-score was 0.0221 in assay [2], -4.35 (inactive) in assay [3], -0.025 (inactive) in assay [4] and 0.099 (inactive) in assay [5].
Consider `C=C[C@H](CO)NS(=O)(=O)c1ccc(Br)cc1`, for which the composite z-score was -0.365 (inactive) in assay [1] and 0.242 in the assay on XIP peptide (Xip251-270). Also, the z-score in assay [2] was 0.843; in assay [3], 0.205 (inactive); in assay [4], -0.462 (inactive); in assay [5], -0.458 (inactive).
Consider `NC(=O)NCC#Cc1ccc2c(c1)[C@]1(C(=O)N2)[C@H](C(=O)Nc2nc3ccccc3s2)[C@H]2C(=O)O[C@H](c3ccccc3)[C@H](c3ccccc3)N2[C@@H]1c1ccccc1OCCO`, for which the composite z-score is 0.478 (inactive) in assay [1] and 0.606 with XIP peptide (Xip251-270). In addition, the z-score in assay [2] is -1.74; in assay [3], 2.54 (inactive); in assay [4], 0.302 (inactive); in assay [5], 0.603 (inactive).
Take `O=C1C2C=CC(C(O)c3cccc4ccccc34)N(Nc3ccccc3F)C2C(=O)N1c1ccccc1` (stereo unspecified): the composite z-score in assay [1] was 1.09 (inactive); with XIP peptide (Xip251-270), 0.871. Moreover, the z-score in assay [2] is 0.71; in assay [3] it was -3.52 (inactive); in assay [4], 0.228 (inactive); in assay [5], 0.807 (inactive).
For the compound `CC(=O)NCCCC[C@@H]1NC(=O)[C@@H]2C[C@H](C(=O)NCCCCCNC(=O)CS)[C@H](c3cccc(OCCO)c3)N2C1=O`, the composite z-score in assay [1] is 1.84 (inactive); in the assay on XIP peptide (Xip251-270), 0.471. Also, the z-score in assay [2] is 0.246; in assay [3] it was -3.21 (inactive); in assay [4], -0.224 (inactive); in assay [5], -0.27 (inactive).
As to `CC1(C)[C@@H]2CC(C(O)C3C=CC4C(=O)N(Cc5ccccc5)C(=O)C4N3n3cnnc3)=C[C@H]1C2` (stereo partly specified), the composite z-score in assay [1] is 0.902 (inactive); in the assay on XIP peptide (Xip251-270) it was -0.0686. Moreover, the z-score in assay [2] was -0.101; in assay [3], -3.19 (inactive); in assay [4], 0.338 (inactive); in assay [5], -0.115 (inactive).
Regarding `CC(C)C[C@@H]1NC(=O)[C@H](C(C)C)NC(=O)[C@@]23C(=O)N[C@@H](Cc4ccccc4)C2[C@H](C)[C@@]2(C)O[C@H]2C3/C=C/CC/C=C/CNC1=O` (stereo partly specified), the composite z-score in assay [1] was 0.758 (inactive); in the assay with XIP peptide (Xip251-270) it was 0.607. Further, the z-score is -1.4 in assay [2], -6.99 (inactive) in assay [3], 0.0132 (inactive) in assay [4] and 0.432 (inactive) in assay [5].
`C=C(COC)/C(=C/C[C@@H](OC(C)=O)c1ccc(OCCO)cc1)c1cnc2ccccc2c1`: the composite z-score in assay [1] is -0.263 (inactive); in the assay with XIP peptide (Xip251-270), 0.554. Further, the z-score in assay [2] was -3.23; in assay [3] it was -6.01 (inactive); in assay [4], 0.136 (inactive); in assay [5], -0.201 (inactive).
With `C=C(CC1([C@@H](NP(=O)(c2ccccc2)c2ccccc2)[C@H]2C[C@@H]2CCCC)CC1)c1ccccc1`, the composite z-score is -0.0402 (inactive) in assay [1] and 0.143 in the assay with XIP peptide (Xip251-270). For the same compound, the z-score in assay [2] is -0.548; in assay [3], -2.33 (inactive); in assay [4] it was 0.779 (inactive); in assay [5], 1.12 (inactive).
Regarding `O=C1C[C@]2(c3ccc([N+](=O)[O-])cc3)C(=O)N(CC(F)(F)F)c3cc(CO)ccc3[C@H]2N1C1CCCCC1`, the results for the composite z-score (in assay [1]; in the assay on XIP peptide (Xip251-270)) were -0.0975 (inactive) and 0.0582, respectively. Besides, the z-score in assay [2] is -0.762; in assay [3] it was -1.39 (inactive); in assay [4], -0.219 (inactive); in assay [5], -0.125 (inactive).
In the case of `O=C1C[C@@](C(=O)NCCN2CCOCC2)(c2ccc([N+](=O)[O-])cc2)[C@@H](c2ccc(CO)cc2)N1CC12CC3CC(CC(C3)C1)C2`, the composite z-score in assay [1] is 1.28 (inactive); with XIP peptide (Xip251-270) it was 0.795. Also, the z-score in assay [2] was -1.29; in assay [3], -4.58 (inactive); in assay [4] it was -0.489 (inactive); in assay [5], -0.649 (inactive).
Take `COc1cc2c(cc1OC)CN(C(=O)[C@@H]1[C@H]3C(=O)O[C@H](c4ccccc4)[C@H](c4ccccc4)N3[C@H](c3ccccc3OCCO)[C@@]13C(=O)Nc1ccc(C#CCCO)cc13)CC2`: the composite z-score in assay [1] was 2.75 (inactive); with XIP peptide (Xip251-270), 0.827. For the same compound, the z-score was -2.18 in assay [2], 3.45 (inactive) in assay [3], 0.14 (inactive) in assay [4] and 0.598 (inactive) in assay [5].
`COc1ccc([Si](C)(C)[C@@H]2[C@@H](CC(=O)N3CCC[C@H]3CO)O[C@]3(C(=O)N(c4ccccc4)c4ccccc43)[C@H]2C)cc1`: the values for the composite z-score (in assay [1]; with XIP peptide (Xip251-270)) were -0.152 (inactive) and 0.591, respectively. In addition, the z-score in assay [2] was -0.831; in assay [3], -5.71 (inactive); in assay [4], -0.845 (inactive); in assay [5], -1.31 (inactive).

Values taken from PubChem BioAssay.
